# Shown are actives, neighbours in structure and some others; about 10% of the full set was active somewhere.
# JMJD2A Tudor inh: blocks the human JMJD2A Tudor domain. O75164. AlphaScreen JMJD2A-Tudor / H3K4me3 peptide binding. Potency, µM (series often up to 114 µM), for inactives: at the top dose activity change, negative = inhibition, usual class: inhibitors. 390,000 compounds, 4.4% hits; also: % is scaled to controls: 0 for no effect and ±100 for the full control effect; nearly all actives have a fitted effect of over 50% in size
# G9a inh: G9a (human) methyltransferase inhibition | Q96KQ7 | G9a H3K9 monomethylation, AlphaScreen, 2 h | Potency, µM (titrated, usually from 102 µM), without a hit: at the highest dose activity, negative = inhibition, most hits filed as inhibitors | 350,000 compounds, 8.8% hits | AID 504332; also: % is scaled to controls: 0 for no effect and ±100 for the full control effect; nearly all actives have a fitted effect of over 75% in size
#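 Signal arises when biotinylated H3K9 peptide, once monomethylated, bridges streptavidin donor and antibody-captured acceptor beads. Enzyme at 20 nM was preincubated 15 min with test compounds; peptide 500 nM and SAM 20 uM then reacted for 2 h.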
# GLS inhibitor: inhibitors of human glutaminase (GLS); O94925; GLS enzymatic activity, qHTS titration; Potency, µM (top dose mostly 45.5 µM), without a hit: at the top dose activity change, negative = inhibition, actives largely listed as inhibitors; 410,000 compounds, 0.21% hits; also: % is scaled to controls: 0 for no effect and ±100 for the full control effect
#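 hKGA in 45 mM KH2PO4 pH 8.2, 0.02% Tween-20 with pin-transferred compounds; 1 mM L-glutamine (stock) plus glutamate oxidase/HRP/Amplex Red coupling added. Fluorescence read initially and after 30 min at RT.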
# HP1b chromo inh: blocks HP1-beta chromodomain binding to methylated histone tails; Potency, µM (doses to about 114 µM), for inactives: top-dose activity change, negative = inhibition, most hits filed as inhibitors; P83916; 390,000 compounds, 0.56% hits; AID 540317; AlphaScreen HP1-beta / biotin-H3K9me3 peptide binding; also: nearly all actives have a fitted effect of over 70% in size
#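 AlphaScreen: HP1-beta (50 nM) preformed 30 min with biotin-H3(1-18)K9me3 peptide (50 nM) in PBS pH 7.4, 0.01% Tween-20. Compound added for 30 min at RT, then streptavidin donor/nickel chelate acceptor beads (10 ug/mL) for 30 min.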
# BAZ2B inh: inhibitors of human BAZ2B bromodomain | Q9UIF8 | AlphaScreen BAZ2B-H3K14Ac peptide displacement | Potency, µM (highest dose often 114 µM), inactives show at the top dose activity change, negative = inhibition, usual class: inhibitors | 360,000 compounds, 4.4% hits | AID 504333; also: % is scaled to controls: 0 for no effect and ±100 for the full control effect; nearly all actives have a fitted effect of over 60% in size
#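 AlphaScreen luminescence quantifies BAZ2B engagement of H3K14Ac peptide; the protein and biotinylated peptide are both at 50 nM final, buffer PBS pH 7.4 with 0.01% Tween-20, all steps at room temperature.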
# * marks the source's active call; other numbers are inactive results; ? = inconclusive; . = not tested or not shown; [ ] = remark or other dose. Calls follow the shape of the dose curve; as a rule, active = well fitted curve in the direction sought with a large enough effect; inconclusive = small, poorly fitted or top-dose-only effect, or another doubt; inactive = no such curve, though single readings can be large; an effect the other way counts as inactive or inconclusive. Potency is read from the fitted curve at half-maximal effect.
SMILES,JMJD2A Tudor inh,G9a inh,GLS inhibitor,HP1b chromo inh,BAZ2B inh
Oc1ccccc1C(=S)N1CCCCC1,3.0%,10µM*,-8.9%,-17.5%,-4.1%
O=C(N/N=C/C=C/c1ccccc1)C(O)c1ccccc1 (centres undefined),-14.0%,.,-3.1%,20.5%,.
CC1(C#CC[N+]2(C)CCCCC2)CCC2C(O1)c1ccccc1OC2(C)C (centres undefined),-26.1%,3.16µM*,-5.4%,?,56.2µM*
CCN(c1ccccc1)S(=O)(=O)c1ccc(N2CCN(c3ccc(OC)cc3)CC2)nc1,-30.6%,.,23.8%,-3.0%,.
Cc1ccc(C(=O)N/N=C\c2ccccc2[N+](=O)[O-])cn1,-5.2%,75.1%[59 µM],-7.0%,-1.3%,-14.9%
COc1ccc(-c2c(C)[nH]n3c(=O)c(Cc4ccccc4)c(C)nc23)cc1OC,-23.2%,-3.0%,0.0%,18.0%,-11.9%
COC(=O)c1cc(NS(=O)(=O)c2ccc(Cl)c(N3C(=O)c4ccc(C(=O)O)cc4C3=O)c2)cc(C(=O)OC)c1,-18.5%,-112.4%[59 µM],0.0%,-4.7%,0.794µM*
CCN1C(C)=C(C)S/C1=C1\SC(=S)N(NC(C)=O)C1=O,-2.1%,-5.0%,26.3%,11.5%,-21.9%
CCC(C)NC(=O)CN(c1cc(Cl)ccc1OC)S(C)(=O)=O (centres undefined),2.0%,1.7%[59 µM],8.9%,17.4%,?
CCCC(=O)NC(c1ccco1)c1cc(Cl)c2cccnc2c1O (centres undefined),-24.0%,18.5%[59 µM],-12.6%,55.2%,50.1µM*
O=C(COc1ccc(F)cc1)Nc1nc2c(s1)CCCC2,-24.0%,-13.9%,3.8%,9.4%,?
Cn1c(=O)oc2cc(S(=O)(=O)N3CCCC(C(=O)N4CC=C(c5ccccc5)CC4)C3)ccc21 (centres undefined),.,50.1µM*,.,.,6.2%
CC(C)CC(O)(CC(C)C)C(=O)NNc1ccccc1,-11.3%,?,18.5%,43.9%,8.6%
Cc1ccc(C(=O)c2c3ccccc3[n+]([O-])n2CCO)cc1,15.7%,4.5%[2.33 µM],-4.4%,29.9%,10.2%
COc1ccc(C(=O)N2CCC3(CCCN(Cc4ccncc4)C3)CC2)cc1,.,-15.3%[12.7 µM],.,.,.
O=[N+]([O-])c1ccc(N2CCCCC2)cc1N1CCOCC1,-18.5%,-13.5%,-3.0%,-1.9%,-9.2%[57.1 µM]
CCN(CC)C(=O)Cn1nnc(-c2ccc(C)o2)n1,-11.1%,3.98µM*,-5.6%,40.5%,-5.9%
Cc1ccc(S(=O)(=O)C(C#N)c2nc3ccccc3nc2N2CCCCC2)cc1 (centres undefined),.,44.7µM*,.,.,6.2%
O=S1(=O)N=C(Oc2ccccc2Br)c2ccccc21,79.4µM*,.,.,.,.
Cc1cc(C)c2cc(CN(CCO)Cc3nnnn3Cc3ccccc3)c(=O)[nH]c2c1,-24.0%,39.8µM*,-1.2%,40.7%,12.2%
O=C1CCN=C(Nc2ccc(F)cc2)N1Cc1ccccc1,-18.9%[57.1 µM],39.8µM*,-3.5%,34.9%,?
CSc1ccc(CNC(=O)C2(C)CCN2C(C)C)cc1 (centres undefined),.,.,2.3%,.,.
O=C(N/N=C\c1ccc(F)cc1)c1csnn1,-18.6%,1.58µM*,-2.9%,21.6%,-15.4%
Cc1ccc(S(=O)(=O)N2CCOCCOCCOCCOCCOCC2)cc1,-4.7%,-5.6%,1.1%,28.6%,-28.1%
COc1cc2cc3c(N)c(C(=O)Nc4sc(C)c(C)c4C#N)sc3nc2cc1OC,79.4µM*,-39.2%[59 µM],-1.3%,?,56.2µM*
Cc1cccc(C(=O)NCc2ccco2)c1,?,14.1%[0.501 µM],-6.6%,26.7%,?
O=[N+]([O-])c1ccccc1CN1CCN(Cc2ccccn2)CC1,0.794µM*,3.98µM*,0.0%,-10.0%,50.1µM*
Cc1noc(C)c1CSCC(=O)Nc1cc(C(F)(F)F)ccc1N1CCCCC1,14.5%,39.8µM*,-11.9%,84.2%,5.1%
CN(C(=O)COc1ccccc1)c1nnc(C23CC4CC(CC(C4)C2)C3)s1,-3.5%,14.1µM*,-3.3%,31.0%,-0.2%

# Screening data from PubChem BioAssay.
